Only some compounds are listed: those with a hit (about 3.3% of all), similar ones and a draw of the others.
HNF4A DNA FP – change in binding of human HNF4 alpha to DNA; P41235; HNF4a-FITC DNA binding, fluorescence polarization, 1 h; activity change, % at 10 µM; 360,000 tested, 0.3% active; in the data active = activity change above about 30%, passing the limit was not always enough
Rpn11 block – blocks the human proteasome subunit Rpn11; 360,000 tested, 0.59% active; human 26S proteasome, Ub4-pepOG fluorescence polarization; 20S core pre-blocked with epoxomicin; AID 588493; inhibition, % at 20 µM;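 active = inhibition at 20 µM, scaled to each plate's controls, above about 33%, limit read from the data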
Target sequence (O00487 whole entry, looked up): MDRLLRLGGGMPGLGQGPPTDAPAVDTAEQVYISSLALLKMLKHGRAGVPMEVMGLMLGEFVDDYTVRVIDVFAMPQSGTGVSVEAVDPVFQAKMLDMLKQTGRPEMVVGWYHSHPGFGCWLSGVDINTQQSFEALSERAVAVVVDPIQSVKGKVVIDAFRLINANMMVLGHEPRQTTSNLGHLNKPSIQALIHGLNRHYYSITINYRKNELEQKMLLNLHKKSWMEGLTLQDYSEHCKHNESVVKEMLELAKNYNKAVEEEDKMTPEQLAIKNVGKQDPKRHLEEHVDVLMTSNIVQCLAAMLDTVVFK
PHOSPHO1 block – blocks human PHOSPHO1 phosphatase activity. recombinant PHOSPHO1, absorbance phosphatase assay. inhibition, % at 13.3 µM. 290,000 tested, 1.1% active; in the data active = inhibition above about 60%
Target sequence (Q8TCT1 whole entry, looked up): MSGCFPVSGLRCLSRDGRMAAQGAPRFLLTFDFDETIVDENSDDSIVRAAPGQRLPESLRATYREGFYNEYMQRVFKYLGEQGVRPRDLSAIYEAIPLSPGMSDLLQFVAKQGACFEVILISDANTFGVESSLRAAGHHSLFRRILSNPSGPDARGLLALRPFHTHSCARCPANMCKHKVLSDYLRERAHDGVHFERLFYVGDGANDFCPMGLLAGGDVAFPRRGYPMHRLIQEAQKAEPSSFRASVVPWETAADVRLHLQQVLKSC
NRP1-CendR mod – NRP-1/CendR interaction modulation | O14786 | FAM-RPARPAR peptide binding to NRP-1, fluorescence polarization | inhibition, % at 25 µM | 360,000 tested, 0.85% active;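 active = inhibition or corrected inhibition above about 18%, plus a signal ratio from 0.5 to 1.5, limit read from the data, passing the limit was not always enough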
TPT1 inh – blocks Candida albicans tRNA 2'-phosphotransferase. recombinant caTPT1, FP RNA substrate dephosphorylation. inhibition, % at 5 µM. 300,000 tested, 0.81% active. AID 1962;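 active = inhibition above the mean of all tested compounds plus 3 SD, set per screening campaign, cut at about 24% in these data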;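 also: plate controls were DMSO alone for no effect and ferristatin control at 100 nM for full effect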
CTSL1 counter – blocks F. hepatica cathepsin L1 in PFM18AAP counter-screen. AID 1906. inhibition, % at 5.96 µM. 300,000 tested, 0.49% active. recombinant F. hepatica cathepsin L1, Z-Leu-Arg-MCA fluorescence;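 active = inhibition above the mean of all tested compounds plus 3 SD, set per screening campaign, cut at about 17% in these data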;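 also: 0% = plate median of test compound wells and 100% = 1 µM Z-Phe-Ala-diazomethylketone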
The depositor's hits bear a star; x = no result given.

SMILES	HNF4A DNA FP	Rpn11 block	PHOSPHO1 block	NRP1-CendR mod	TPT1 inh	CTSL1 counter
CCOP(=O)(NC(c1ccccc1)c1nc2ccccc2[nH]c1=O)OCC (centres undefined)	1.0	2.0	60.8*	15.6	-1.5	-6.4
CO[C@@H]1CN(C)C(=O)c2ccc(NC(=O)C3CCCC3)cc2OC[C@@H](C)N(Cc2ccc(F)cc2)C[C@H]1C	5.4	x	x	9.0	x	x
CC1(c2ccc(OC(F)F)cc2)NC(=O)N(CC(=O)c2ccc3c(c2)OCO3)C1=O (centres undefined)	0.6	-16.2	x	14.5	3.7	0.5
CCOC(=O)C1=C(CSc2nc(-c3ccccc3)ccc2C#N)OC(N)=C(C#N)C1c1ccccc1 (centres undefined)	39.3*	x	55.6	-108.3	20.5	-2.2
COc1ccc(NC(=O)Nc2cccc(C(=O)N3CCOCC3)c2)cc1OC	1.1	0.9	12.9	5.0	1.3	17.4*
O=S(=O)(c1ccc(S(=O)(=O)N(Cc2ccco2)Cc2ccccc2Cl)cc1)N1CCCC1	-0.2	-6.8	7.1	0.7	-1.9	1.1
CNC(=O)C1Cc2c(-c3ccc(Cl)cc3)ccnc2O1 (centres undefined)	-3.2	1.4	x	4.9	x	x
Cc1ccc(CNS(=O)(=O)c2ccccc2[N+](=O)[O-])cc1	-0.4	-2.4	44.5	-0.3	-2.9	-0.5
CN1CCN(c2nc(NCc3ccco3)nc(N)c2[N+](=O)[O-])CC1	0.9	4.6	60.5*	6.9	-2.3	-3.1
Cc1ccc(-c2cc3nc(C)cc(N4CCN(C(=O)c5ccoc5)CC4)n3n2)cc1	-7.5	-3.0	x	-5.8	x	x
CN(CC(=O)NCc1ccccc1)Cc1ccc(Cl)cc1	1.7	2.0	10.9	-4.0	-1.0	0.9
COc1cccc(-n2nc3c(=S)[nH]nc(C)c3c2C)c1	5.4	6.9	60.3*	-33.7	-6.2	4.2
Cc1ccc(S(=O)(=O)N(CCC#N)C2CCCCC2)c2nsnc12	-0.8	-7.1	4.7	-0.6	-0.8	5.2
COc1ccc(-n2nnnc2Sc2ccc(S(=O)(=O)N3CCOCC3)cn2)cc1	2.1	5.0	85.4*	-1.8	2.3	0.7
O=C1CC(NS(=O)(=O)c2ccccc2)CN1c1ccc2c(c1)OCCO2 (centres undefined)	0.3	-2.9	x	-8.9	-2.8	-2.0
CCC1C(C#N)=C(SCC(N)=O)NC2=C1C(=O)CC(C)(C)C2 (centres undefined)	1.2	1.3	-95.3	7.1	2.8	-0.2
CN(Cc1ccccc1)C(=O)c1nc[nH]c1C(=O)N1CCN(C(=O)OC(C)(C)C)CC1	-1.9	7.3	x	37.1*	x	x
CCCCCCCCCCCCCCCC[N+](C)(C)CCN(Cc1ccc(OC)cc1)c1ncccn1	26.5	77.1*	x	7.6	-2.3	1.6
Cc1ccccc1OCCn1cc(/C=C(\C#N)C(=O)NCc2ccco2)c2ccccc21	1.1	25.0	-14.7	-2.7	0.0	1.6
CCOC(=O)N1CCN(S(=O)(=O)c2ccc(C(=O)N(CCCN(C)C)c3nc4ccc(Cl)cc4s3)cc2)CC1	3.5	-2.7	62.8*	20.0	0.8	-2.5
CC(=O)C1=C(C)NC(SCC(=O)c2ccc(F)cc2)=C(C#N)C1c1ccco1 (centres undefined)	4.8	8.6	43.1	-16.1	5.0	0.9
O=C1CC2CC1C(C(=O)O)C2C(=O)O (centres undefined)	-5.2	-1.1	x	3.8	x	x
CC1(c2ccc(Cl)c(Cl)c2)NC(=S)N2C1NC(=S)N2c1ccccc1 (centres undefined)	1.2	-0.4	88.9*	-23.8	1.0	0.2
CCOc1ccc(NC(=O)COC(=O)CNC(=O)c2ccc(-c3ccccc3)cc2)cc1	-2.2	0.8	x	7.0	x	x
CCC(C)C(NC(=O)OC(C)(C)C)C(=O)NCc1ccco1 (centres undefined)	-1.3	-2.6	-9.4	-11.3	3.0	20.0*
SMILES	HNF4A DNA FP	Rpn11 block	PHOSPHO1 block	NRP1-CendR mod	TPT1 inh	CTSL1 counter
CC(=O)c1sc(N2CCOCC2)nc1-c1ccccc1	-1.0	-2.0	-5.9	30.5*	-1.2	0.9
COc1ccc(C(=O)NCCc2cnc[nH]2)cc1OC	0.8	2.3	22.9	-1.4	-3.1	-1.7
CCCn1nc2cc(C(=O)NCc3ccc4c(c3)OCO4)ccc2c1OCC	-2.1	-7.6	20.3	-10.8	-2.3	0.0
COc1cc(NC(=S)NC(=O)c2ccc(C)cc2C)ccc1NC(=O)c1cccs1	0.6	-8.0	61.9*	-3.0	0.6	5.2
Cc1onc(C(=O)Nc2sc3c(c2C#N)CCCC3)c1[N+](=O)[O-]	-2.5	1.0	21.0	-4.9	-2.0	23.5*
O=C(NCCC(=O)N1CCCC(C(F)(F)F)C1)c1ccc(Br)cc1 (centres undefined)	-4.6	3.8	47.6	28.5*	4.2	-3.4
O=C(Nc1ccccc1)N(O)c1ccc(Cl)cc1	1.2	4.8	0.2	11.4	2.1	-0.5
O=[N+]([O-])c1cc(-c2nc3nc4ccccc4nc3n2CCc2ccccc2)cc([N+](=O)[O-])c1	-1.6	-4.1	-21.2	28.5*	-0.2	-0.6
CC(=O)NC1N=C(C)N(c2ccccc2)C1=O (centres undefined)	0.6	3.5	100.1*	-8.6	-0.6	2.8
Cc1cc(C)c(S(=O)(=O)/N=C2/C=C(SCC(=O)O)C(=O)c3ccccc32)cc1C	37.6*	22.8	-17.9	-82.7	x	x
Cc1nn(-c2ccccc2)c(C)c1/C=N\N1CCN(c2ccc(Cl)cc2)CC1	7.6	-2.2	11.7	25.1*	0.6	-1.3
COC(=O)[C@H](CCSC)NC(=O)Nc1ccc(OC)c(Cl)c1	1.1	-3.0	8.7	24.0*	4.6	-3.1
C#CCN(Cc1ccco1)C(=O)c1cc(COc2cccc3cccnc23)on1	0.8	0.2	x	6.0	x	x
CCn1c(-c2cc(-c3cccc(OC)c3)nc3ccccc23)n[nH]c1=S	2.4	-0.7	92.2*	-9.4	1.9	4.0
CCOC(=O)C1=C(c2ccccc2)OC(N)=C(C#N)C1C(C)C (centres undefined)	0.7	6.7	0.6	49.8*	1.7	-0.6
CC(=O)N1CCC(O)(c2ccc3c(c2)OCO3)CC1	-2.8	-0.3	x	22.2*	-0.2	0.6
CCN(CC)c1ccc(NC(=O)c2cc(Cl)ccc2OC)cc1	3.5	4.1	75.8*	10.5	1.1	0.3
COC(=O)c1ccc(N2C(=O)CC(Sc3n[nH]c(C)n3)C2=O)cc1 (centres undefined)	-0.9	-0.7	84.9*	-6.0	5.2	-5.5
Cc1cccc(N2CC(C(=O)OCc3ccc([N+](=O)[O-])cc3)CC2=O)c1 (centres undefined)	-0.5	-5.1	60.0*	-16.1	0.5	-20.5
C#CCOCCOCCOCCNc1nc(N2CCN(C(=O)[C@H](CCCN=C(N)N)n3cc(C(N)[C@@H](C)CC)nn3)CC2)nc(N2CCN(C(=O)[C@H](CCCCN)n3cc([C@@H](N)CC(N)=O)nn3)CC2)n1 (some centres undefined)	4.7	-4.1	x	4.8	x	x
CCCCCCNc1c([N+](=O)[O-])cc(C)cc1[N+](=O)[O-]	-1.7	-0.4	x	-7.6	-2.6	3.6
COc1ccc2cc1Oc1ccc(cc1)CC1c3c(cc(OC)c4c3Oc3cc5c(cc3O4)CCNC5C2)CCN1C (centres undefined)	99.7*	5.1	19.9	3.4	-1.1	1.8
O=C(Nc1ccccc1)c1sc(N2CCOCC2)nc1-c1ccccc1	-1.8	3.8	-14.5	0.9	0.5	-0.7

Assay outcomes as filed in PubChem BioAssay.
